SRC3 TRFRET art – flags TR-FRET format artefacts in PPARgamma SRC-3 recruitment agonist screen. TR-FRET artefact counter-screen, PPARgamma/SRC-3 format; hits give high values. TR-FRET ratio at 8 µM. hit rate 0.39% among 99,000
SRC2 TRFRET art – counter-screen for PPARgamma SRC-2 recruitment agonists: TR-FRET artefact; hits give high values; hit rate 0.4% among 200,000; TR-FRET ratio at 8 µM
PPARg SRC-1 ag – PPARgamma-driven SRC-1 recruitment agonism | PPARgamma-SRC-1 coactivator recruitment biochemical assay | P37231 | AID 631 | activation, % at 8 µM | hit rate 0.41% among 200,000; in the data active = activation above about 19%
Target sequence (P37231 whole entry, looked up): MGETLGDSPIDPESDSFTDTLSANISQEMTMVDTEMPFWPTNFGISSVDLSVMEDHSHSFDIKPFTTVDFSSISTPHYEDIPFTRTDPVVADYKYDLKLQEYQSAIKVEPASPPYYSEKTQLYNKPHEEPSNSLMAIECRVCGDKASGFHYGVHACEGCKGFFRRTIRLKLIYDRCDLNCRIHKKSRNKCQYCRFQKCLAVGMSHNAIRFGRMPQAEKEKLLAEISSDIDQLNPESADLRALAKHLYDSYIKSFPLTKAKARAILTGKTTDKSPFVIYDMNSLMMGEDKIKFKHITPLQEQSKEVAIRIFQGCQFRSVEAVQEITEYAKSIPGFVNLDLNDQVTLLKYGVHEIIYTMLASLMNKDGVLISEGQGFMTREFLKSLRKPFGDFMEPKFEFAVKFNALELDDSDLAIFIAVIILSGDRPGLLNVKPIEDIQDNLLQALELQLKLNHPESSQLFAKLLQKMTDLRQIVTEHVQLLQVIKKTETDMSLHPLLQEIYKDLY
SRC1 TRFRET art – TR-FRET artefact, counter-screen to PPARgamma/SRC-1 agonist assay. TR-FRET ratio at 8 µM. hit rate 0.34% among 99,000. TR-FRET detection artefact counter-screen, emission ratio; hits give high values. AID 1051; in the data active = TR-FRET ratio above about 2300
PPARg SRC-2 ag – promotes SRC-2 coactivator recruitment by human PPARgamma; hit rate 0.34% among 200,000; P37231; activation, % at 8 µM; PPARgamma LBD-SRC-2 recruitment, biochemical; in the data active = activation above about 22%
PPARg SRC3 recr – promotes SRC-3 coactivator recruitment by human PPARgamma. P37231. biochemical PPARgamma/SRC-3 coactivator recruitment assay. activation, % at 8 µM. hit rate 0.26% among 200,000; in the data active = activation above about 23%
Large screens that a line does not name were inactive. Most compounds without a hit are left out; they make up all but 0.84% or so of the library. Rule as the data show it, unless noted: active = TR-FRET ratio above about 2000; inactive = the rest.

CCC1NC(=S)NC(C)=C1C(=O)c1ccccc1 (stereo unspecified)	none
S=C(c1ccc(-c2ccc(Cl)cc2)o1)N1CCCCC1	none (no result: SRC3 TRFRET art, SRC1 TRFRET art)
Cc1cccc(/C=C2/S/C(=N/N=C3\CC4CCC3(C)C4(C)C)NC2=O)c1 (stereo unspecified)	none (no result: SRC3 TRFRET art, SRC1 TRFRET art)
CC1CCc2sc(C(=O)Nc3nnc(SCc4ccc(F)cc4)s3)cc2C1 (stereo unspecified)	SRC2 TRFRET art 2241 (no result: SRC3 TRFRET art, SRC1 TRFRET art)
CCOC(=O)c1ccc(NC2=CC(=O)CC(c3ccco3)C2)cc1 (stereo unspecified)	SRC2 TRFRET art 2006
CSCCCNC(=S)N1CCc2ccccc2C1	none
Cc1ccccc1CNc1nnnn1C	none
CCOC(=O)C1=C(C)Nc2ccccc2N=C1NC(=O)C(c1ccccc1)c1ccccc1	SRC3 TRFRET art 2077
CCc1ccccc1NC(=O)COc1ccc(C(=S)N2CCCC2)cc1	none
CC(=O)Nc1cccc(NC(=O)c2cc(-c3cccnc3)nc3ccc(Br)cc23)c1	none (no result: SRC3 TRFRET art, SRC1 TRFRET art)
Cc1csc(C(C#N)C(=O)c2ccncc2)n1 (stereo unspecified)	SRC2 TRFRET art 2112, PPARg SRC-2 ag 31.0
CSc1ccccc1-c1nnc(-c2ccccc2)o1	none (no result: SRC3 TRFRET art, SRC1 TRFRET art)
CN(C(=O)CO/N=C/c1ccc(OC(F)F)cc1)C1CCS(=O)(=O)C1 (stereo unspecified)	none
COc1cccc(/C=N/NC(=O)c2csc(-n3nc(C)cc3C(F)(F)F)n2)c1	PPARg SRC3 recr 27 (no result: SRC3 TRFRET art, SRC1 TRFRET art)
CCNC(=O)c1ccccc1SCc1ccccc1	none
O=C(N/N=C/C=C\c1ccccc1[N+](=O)[O-])c1ccco1	SRC2 TRFRET art 1978
Cc1cccc(NC(=O)C2CCN(S(=O)(=O)c3c(C)[nH]c(=O)[nH]c3=O)CC2)c1	SRC2 TRFRET art 1997
Oc1ccc(NCc2cccc(OCc3ccc(F)cc3)c2)cc1	PPARg SRC-1 ag 23
Cc1cccn2c(=O)c3cc(C(=O)NCC4CCCO4)c(=N)n(Cc4cccnc4)c3nc12 (stereo unspecified)	SRC1 TRFRET art 2542
CCCn1c(NC(=O)c2ccc(Br)cc2)nc2ccccc21	PPARg SRC-1 ag 34 (no result: SRC3 TRFRET art, SRC1 TRFRET art)
CCOc1ccc(CCNC(=O)CSc2nnnn2C)cc1OCC	none
COc1ccc(-c2ccc(C#N)c(SCC(=O)NCCc3ccccc3)n2)cc1OC	SRC2 TRFRET art 2078
O=C(CCC1CCCCC1)NNC(=O)c1cnccn1	none
O=C(CSc1nnc(-c2ccco2)n1-c1ccccc1)N1CCc2ccccc21	none (no result: SRC3 TRFRET art, SRC1 TRFRET art)
CC(=O)Nc1ccc(Br)c2ccccc12	SRC3 TRFRET art 2311, SRC2 TRFRET art 2043, SRC1 TRFRET art 2333
Nc1nc(-c2ccc(Cl)cc2)nnc1-c1ccc(Br)cc1	SRC3 TRFRET art 3281
O=C1CSC(c2ccccc2Cl)N1 (stereo unspecified)	none
CSc1nc(O)cc(=O)n1-c1ccc(F)cc1	none
COC(=O)c1ccc(C2/C(=C(\O)c3cccc(OC)c3)C(=O)C(=O)N2CCCN(C)C)cc1 (stereo unspecified)	none
Cc1ccc(CNC(=O)C2CCCN(c3nc4ccsc4c(=O)s3)C2)cc1 (stereo unspecified)	none
O=c1[nH]c(SCc2ccc(Cl)cc2)nc2ccsc12	none
CCN1/C(=C\C(=S)Nc2ccccc2)Sc2ccccc21	SRC3 TRFRET art 3725, SRC2 TRFRET art 2548, SRC1 TRFRET art 3876
CC(NC(=O)COC(=O)c1cn(-c2ccccc2)nc1-c1cccs1)c1ccccc1 (stereo unspecified)	SRC2 TRFRET art 2073 (no result: SRC3 TRFRET art, SRC1 TRFRET art)
CSc1ccccc1NC(=O)c1cc2ncc(Br)cn2n1	SRC3 TRFRET art 2070, SRC1 TRFRET art 2400
CCOc1ccc(-n2nc3c(=S)[nH]nc(C)c3c2C)cc1	SRC3 TRFRET art 2186
CCN(CC)CCn1c(NC(=O)c2ccc(Cl)cc2)nc2ccccc21	SRC2 TRFRET art 4842, PPARg SRC-2 ag 153 (no result: SRC3 TRFRET art, SRC1 TRFRET art)
Cc1ccc(OCC(=O)NC(=S)Nc2ccc3c4c(cccc24)CC3)cc1	none
CN(C)C(=O)COC(=O)c1ccccc1NC(=O)c1ccco1	none
O=C(COc1ccc2ccccc2c1)Nc1ccc(S(=O)(=O)N2CCCCCC2)cc1	SRC2 TRFRET art 2073 (no result: SRC3 TRFRET art, SRC1 TRFRET art)
N#Cc1c(-c2ccccc2)cc(-c2ccccc2)nc1Br	SRC3 TRFRET art 2095
O=C1S/C(=C\c2ccc(Cl)cc2)C(=O)N1CCn1cnnn1	none
CCOc1ccc(-c2nn(-c3ccccc3)cc2/C=C2\SC(N)=NC2=O)cc1C	PPARg SRC3 recr 29.3 (no result: SRC3 TRFRET art, SRC1 TRFRET art)
CCn1c(O)c(/C=C2\C=Nc3ccccc32)sc1=Nc1ccccc1	none (no result: SRC3 TRFRET art, SRC1 TRFRET art)
CNc1nc(-c2c[nH]c3ccccc23)cs1	none (no result: SRC3 TRFRET art, SRC1 TRFRET art)
CCN(CC)S(=O)(=O)c1ccc(C)c(NC(=O)CSc2nc3ccc(C)cc3[nH]2)c1	none
Cc1ccc2c(c1)sc(=NC(=O)c1cccs1)n2C	SRC3 TRFRET art 3246, SRC1 TRFRET art 2965
N#Cc1cc2c(nc1SCc1ccccc1)CCCC2	none
N#Cc1cc(Oc2cccc3cccnc23)c(-n2nnc3ccccc32)cc1C#N	none (no result: SRC3 TRFRET art, SRC1 TRFRET art)
O=C(CN1C(=O)c2ccccc2C1=O)Nc1ccc(-c2nc3ccccc3o2)cc1	none (no result: SRC3 TRFRET art, SRC1 TRFRET art)
N#CC1=C(N)N(c2ncn[nH]2)C2=C(C(=O)CCC2)C1c1ccc(F)cc1 (stereo unspecified)	none
Cc1cccc(NC(=S)Nc2ccc(N3CCOCC3)cc2)c1C	SRC2 TRFRET art 1974
Cc1ccccc1NC(=O)N1CCN(c2ncccn2)CC1	none
O=C(NN1C(=O)C2CC=C(Cl)CC2C1=O)c1ccncc1 (stereo unspecified)	none
N#CCCN(C(=O)COc1ccc(C#N)cc1)c1ccc(F)cc1	none
CCOc1ccc2[nH]c(=O)c(C(c3nnnn3C3CCCCC3)N3CCN(C)CC3)cc2c1 (stereo unspecified)	PPARg SRC-1 ag 23
O=C(CCN1C(=O)c2ccccc2C1=O)Nc1ccc(-c2nc3ccccc3o2)cc1	PPARg SRC-1 ag 19 (no result: SRC3 TRFRET art, SRC1 TRFRET art)
CCCCc1ccc(NC(=S)N2CCC(O)CC2)cc1	none
Cc1sc2nc3c(SC(C)C(=O)O)cc(C(=O)c4ccccc4O)cn3c(=O)c2c1C (stereo unspecified)	PPARg SRC3 recr 33
Cc1cc(SC(C)C(=O)O)nc2ccccc12 (stereo unspecified)	none
Cc1ccc(S(=O)(=O)c2cn(Cc3ccc(F)cc3)c3cc4c(cc3c2=O)OCO4)cc1	SRC3 TRFRET art 2414
COc1ccc(C2NC(=O)NC(C)=C2C(C)=O)cc1 (stereo unspecified)	none (no result: SRC3 TRFRET art, SRC1 TRFRET art)
Cc1onc(-c2c(F)cccc2Cl)c1C(=O)N1C=CC(C(F)(F)F)=NCC1	SRC2 TRFRET art 2038 (no result: SRC3 TRFRET art, SRC1 TRFRET art)
O=C(Oc1cc(Cl)ccc1Cl)c1ccc(N2CCOCC2)c([N+](=O)[O-])c1	none
Cc1cc(C)c(C#N)c(N)n1	none
O=C(CSc1ccc2ccccc2c1Br)Nc1cccc(S(=O)(=O)NC2=NCCCCC2)c1	SRC3 TRFRET art 2200

Source: PubChem (The Scripps Research Institute Molecular Screening Center)
